Assay results taken from PubChem BioAssay AID652142 (Molecular Libraries Program, Specialized Chemistry Center, …, 2013).
The whole screen tested about 2,400 compounds, of which fewer than 10 were called active. The rule behind the calls is not given here. The list is a sample of the results.

Target: Rac GTPase-activating protein 1 (Homo sapiens) (UniProt Q9H0H5)
Assay: inhibition of MgcRacGAP-stimulated Rac1 GTP hydrolysis – biochemical, inorganic phosphate detection, orthogonal assay, confirmation (AID 652142)
Conditions: MgcRacGAP/Rac1F28L GTP hydrolysis, Biomol green phosphate; stronger effect = higher value

Chain of Rac GTPase-activating protein 1 (Homo sapiens) (Q9H0H5 whole entry, looked up): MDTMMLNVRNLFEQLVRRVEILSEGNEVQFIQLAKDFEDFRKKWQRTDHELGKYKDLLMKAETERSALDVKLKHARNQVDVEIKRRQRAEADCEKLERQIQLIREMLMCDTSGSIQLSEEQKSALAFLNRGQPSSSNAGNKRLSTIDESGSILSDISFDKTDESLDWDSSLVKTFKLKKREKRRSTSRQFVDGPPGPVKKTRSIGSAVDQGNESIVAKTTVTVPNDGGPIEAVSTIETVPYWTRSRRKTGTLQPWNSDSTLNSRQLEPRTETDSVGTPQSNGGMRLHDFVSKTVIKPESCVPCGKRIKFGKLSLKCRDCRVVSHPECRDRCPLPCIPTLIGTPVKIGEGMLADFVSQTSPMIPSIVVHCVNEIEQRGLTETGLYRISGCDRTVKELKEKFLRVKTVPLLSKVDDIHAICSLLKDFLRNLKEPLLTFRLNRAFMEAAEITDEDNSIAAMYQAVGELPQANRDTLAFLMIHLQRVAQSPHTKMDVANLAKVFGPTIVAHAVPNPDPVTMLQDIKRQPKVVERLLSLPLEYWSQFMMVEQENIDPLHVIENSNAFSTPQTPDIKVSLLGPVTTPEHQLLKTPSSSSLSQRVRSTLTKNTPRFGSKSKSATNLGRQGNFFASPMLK

inhibition, inactive:
CCOc1ccc(/C=N/NC(=O)NC23CC4CC(CC(C4)C2)C3)cc1O 17.5%
CCn1c(C)nc2cc(C(=O)N/N=C/c3ccc(O)cc3)ccc21 22.6%
COc1ccc(Oc2c(-c3ccc(O)cc3O)n[nH]c2C)cc1 9.67%
C=C(CN(C)C)C(=O)c1cc(OC)c(OC)cc1OC 6.42%
CCn1c(=O)c(C(=O)CN(C)Cc2cccc(OC)c2OC)c(N)n(Cc2ccccc2)c1=O 35.9%
CCOc1ccc2c(ccc(/C=C/c3cc(C)c4cccnc4c3O)[n+]2C)c1 66.1%
CN(C)c1ccc(NC(=O)c2sc(SCC(=O)Nc3nccs3)nc2N)cc1 29.2%
Cc1ccc(NCCN(C)C)c2c(=O)c3cc(O)ccc3sc12 31.1%
C(=N\Nc1nc2ccccc2[nH]1)/c1c[nH]c2ccccc12 4.59%
COc1cc2c(cc1NC(=S)Nc1cccc3ccccc13)oc1ccccc12 21.3%
NS(=O)(=O)c1ccc(Nc2nc(-c3ccc(O)cc3O)cs2)cc1 24.5%
Cc1cc(=O)[nH]c2c(N=Nc3ccc(O)cc3)c(N)nn12 34.3%
CSCCOC(=O)C1=C(C)Nc2ccc(C)cc2S1 29.3%
OCC1CCCN(C(=S)Nc2ccc(Nc3ccccc3)cc2)C1 (stereo not drawn) 34.4%
COc1cc2c(cc1NC(=S)Nc1cccc(C(F)(F)F)c1)oc1ccccc12 8.84%
COc1cc(/C=N/n2c(-c3cc(C)[nH]n3)n[nH]c2=S)cc(OC)c1OC 1.28%
CCN(CC)c1ccc(C(=C2C=CC(=[N+](CC)CC)C=C2)c2ccc(N(CC)CC)cc2)cc1 90%
COc1cc(C=NNC(=O)c2ccccc2-n2cccc2)ccc1O 22%
COc1cc2c(cc1OC)C1(CCCC1)C(N)=C2C#N 18.7%
CC1CC(=O)N(c2ccc(NCCc3ccc(O)cc3)c([N+](=O)[O-])c2)C1=O (stereo not drawn) 29.1%
CCN1C(=O)/C(=C2/C=Cc3cc(C)ccc3N2CC)N(C)C1=S 23%
O=C(O)c1c2c(nc3ccccc13)/C(=C/c1ccc(O)cc1)CCC2 19.3%
CN(C)c1ccc(NC2=C(Cl)C(=O)c3ccccc3C2=O)cc1 22%
Cc1ccc(/C(N)=N/OC(=O)N2c3ccccc3Sc3ccccc32)cc1 23.7%
Oc1ccc(Nc2ncnc3ccccc23)cc1 20.3%
CN1/C(=C\C=N\NC(=O)c2ccc(O)cc2)C(C)(C)c2ccccc21 22.5%
O=C(Cn1c(C(=O)NCC2CCCO2)cc2sccc21)c1ccccc1 (stereo not drawn) 18.4%
Cc1ccc(NC(=O)CCNCc2ccco2)cc1S(=O)(=O)N(C)C 33.8%
CC(NCc1ccc(S(N)(=O)=O)cc1)C(=O)N1c2ccccc2CC1C (stereo not drawn) 13.9%
O=C(C1=C(O)C(=O)N(c2nc3ccc(Cl)cc3s2)C1c1ccco1)c1ccco1 (stereo not drawn) 28.7%
C/C(=N\NC(=O)c1ccccc1F)c1ccc2c(c1)Nc1ccccc1S2 20.8%
COc1cc(/C=C2\C(=O)N(C)C(=S)N2C)ccc1O 9.53%
COc1ccc(NC(=O)c2ccc(NC(=O)CN3CCN(c4ccc(O)cc4)CC3)cc2)cc1 18.8%
CN(C)CCNc1ccc(CO)c2oc3ccc(O)cc3c(=O)c12 14.8%
CN(C)c1ccc(/C=C/c2ccc3ccccc3[n+]2C)cc1 41%
Oc1ccc(/C=C/c2ccc3ccccc3n2)cc1 35.5%
O=C1/C(=C\c2ccc(O)cc2)SC(=S)N1/N=C/c1ccc(O)cc1 13.5%
COc1ccccc1C(=O)N1CCN(Cc2cccnc2)CC1 19.7%
CN(C)c1ccc(/C=C2/C[N+](C)(C)C/C(=C/c3ccc(N(C)C)cc3)C2=O)cc1 25.4%
Cc1cc(O)ccc1NC(=O)c1ccccc1 36%
Cc1cc(C)c2nc(C)cc(N/N=C/c3ccc(O)cc3)c2c1 41.9%
COc1cc(/C=C2\SC(=S)N(Nc3ccccc3)C2=O)ccc1O 19.2%
O=C(Oc1ccc(N(C(=O)c2ccncc2)S(=O)(=O)c2cccs2)cc1)c1ccncc1 26.2%
CCOc1cc(/C=C2\C(=O)N(CCc3ccc(OC)c(OC)c3)C(C)=C2C(=O)OC)ccc1O 20.6%
O=C(CN1CCN(c2ccc(O)cc2)CC1)NCC(=O)Nc1ccc(F)c(F)c1F 24.8%
O=C(COc1ccccc1C(=O)N/N=C\c1ccc(O)c(O)c1)N/N=C/c1ccc(O)c(O)c1 8.94%
COc1ccc(NC2CCCN(C(=O)c3ccc4[nH]c(C)c(C)c4c3)C2)cc1 (stereo not drawn) 17.9%
COc1cc(/C=N/NC(=O)CCn2c3ccccc3c3ccccc32)ccc1O 21%
COCCCNC1=C(C#N)C(=O)NC(c2cccs2)S1 (stereo not drawn) 40.4%
CN(C)CCNc1ccc(CO)c2sc3ccc(O)cc3c(=O)c12 12.6%
NC(CSS(=O)(=O)O)=NCCC12CC3CC(CC(O)(C3)C1)C2 34.4%
C=CCn1c(SCC(=O)Nc2ccc(N(C)C)cc2)nnc1-c1cccc(C)c1 15.5%
CCOc1cc(-c2nc3ccccc3s2)ccc1O 30.1%
Oc1ccc(/C=N/Nc2nn3cnnc3c3ccccc23)cc1 25.8%
Oc1ccc(/C=N/n2c(-c3ccco3)csc2=Nc2cccnc2)c(O)c1 23.8%
Cc1ccc(S(=O)(=O)c2cc(Nc3ccccc3)ccc2O)cc1 11.6%
Cc1cc(C)n(CC(O)CN2c3ccccc3Sc3ccccc32)n1 (stereo not drawn) 32.2%
CC(C)C1=Nc2cccc3cccc(c23)N1 22.3%
COc1nc(Nc2ccc(O)cc2)nc(OC(C(F)(F)F)C(F)(F)F)n1 18.1%
Clc1cccc(N/N=C/c2ccc(N3CCOCC3)s2)c1 29.3%
CCOC(=O)C1CCN(Cc2cn[nH]c2-c2ccccc2)CC1 27.9%
CCOc1cc(/C=N/NC(=O)Nc2ccccc2)ccc1O 23.6%
CCOc1cc(/C=C(\C#N)c2[nH]nc(N)c2C#N)ccc1O 29.6%
Cc1cc(-c2ccccc2)nc(N/N=C/c2ccc(O)cc2)n1 18.1%
CCOC(=O)C1=C(C)Nc2ccccc2S1 35.2%
C=CCOc1ccccc1CN1CCCN(C)CC1 22.3%
CCOc1cc(/C=C(\C#N)C(=O)NCC2CCCO2)ccc1O (stereo not drawn) 23.9%
CN1C(=O)NC(c2ccc(O)cc2)C2=C1CN(c1ccc(O)cc1)C2=O (stereo not drawn) 24.1%
Cc1ccnc(Nc2nc(-c3ccc(O)c(O)c3)cs2)c1 23.8%
CCOC(=O)c1nc(Nc2ccc(Nc3ccccc3)cc2)c2ccccc2n1 32%
Oc1ccc(NC(=S)N=Nc2c(O)[nH]c3ccc(Br)cc23)cc1 26.7%
CCOC(=O)c1[nH]c2ccccc2c1NC(=S)Nc1cccc(C)c1C 18.1%
CCN(CC)c1ccc(C(=C2C=CC(=[N+](CC)CC)C=C2)c2ccccc2)cc1 28%
CC(C)N=c1scc(-c2ccco2)n1/N=C/c1ccc(O)c(O)c1 27.8%
O=C1CSC(=S)N1Nc1ccccc1 17.3%
CCc1cc(-c2n[nH]c(CCC(=O)O)c2-c2nc3ccccc3n2C)c(O)cc1O 30.8%
Nc1nc(=S)c2[nH]c(=S)[nH]c2[nH]1 35.5%
CC(C(=O)NCC(=O)Nc1ccc(F)c(F)c1F)N1CCN(c2ccc(O)cc2)CC1 (stereo not drawn) 20.8%
